In the supplement of paper PMC6555819:

Legend:
Experiment in all cases: PBM binding z-score (relative to random genomic background probes); higher = stronger binding; sequences stand for … in GC…GCGATTGACAGCGTAGAATGAAGG
[1] = test system: FXR:RXRa (NR concentration 270 nM, RXRa partner concentration 90 nM)
How it was run: (§1)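 For binding z-scores, the reference was random background probes on custom Agilent 4×180K protein-binding microarrays. These arrays were incubated 1 h with ligand-free nuclear receptor dimers in PBS pH 7.4, 2% milk, 0.02% Triton X-100, 1 mM DTT, 0.2 mg/mL BSA and 0.4 mg/ml salmon testes DNA. Fluorescence was scanned after antibody detection of each partner (one per run) and regression-normalized.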

[2] = test system: LXRa:RXRa (NR concentration 270 nM, RXRa partner concentration 90 nM)
How it was run: as §1

[3] = test system: LXRa homodimer (NR concentration 270 nM)
How it was run: as §1

[4] = test system: LXRb:RXRa (NR concentration 270 nM, RXRa partner concentration 90 nM)
How it was run: as §1

[5] = test system: LXRb homodimer (NR concentration 270 nM)
How it was run: as §1

[6] = test system: PPARa:RXRa (NR concentration 270 nM, RXRa partner concentration 90 nM)
How it was run: as §1

[7] = test system: PPARg:RXRa (NR concentration 180 nM, RXRa partner concentration 90 nM)
How it was run: as §1

[8] = test system: PPARg:RXRa 270nM:90nM, anti-RXR (NR concentration 270 nM, RXRa partner concentration 90 nM)
How it was run: as §1

[9] = test system: PPARg:RXRa 30nM:10nM, anti-RXR (NR concentration 30 nM, RXRa partner concentration 10 nM)
How it was run: as §1

[10] = test system: PPARg:RXRa 90nM:30nM, anti-RXR (NR concentration 90 nM, RXRa partner concentration 30 nM)
How it was run: as §1

[11] = test system: PPARg:RXRa DBDmut IVT, anti-RXR (DBD mutation: RXRa K156A/R161A, NR concentration 270 nM, RXRa partner concentration 90 nM)
How it was run: as §1

[12] = test system: PPARg:RXRa IVT, anti-PPARg (NR concentration 270 nM, RXRa partner concentration 90 nM)
How it was run: as §1

[13] = test system: PPARg DBDmut:RXRa IVT, anti-PPARg (DBD mutation: PPARg1 K132A/R137A, NR concentration 270 nM, RXRa partner concentration 90 nM)
How it was run: as §1

[14] = test system: PPARg DBDmut IVT, anti-PPARg (DBD mutation: PPARg1 K132A/R137A, NR concentration 270 nM)
How it was run: as §1

[15] = test system: PPARg homodimer (NR concentration 180 nM)
How it was run: as §1

[16] = test system: PXR:RXRa (NR concentration 270 nM, RXRa partner concentration 90 nM)
How it was run: as §1

[17] = test system: PXR homodimer (NR concentration 270 nM)
How it was run: as §1

[18] = test system: RARa:RXR (NR concentration 270 nM, RXRa partner concentration 90 nM)
How it was run: as §1

[19] = test system: RARa homodimer (NR concentration 270 nM)
How it was run: as §1

[20] = test system: RARb:RXRa (NR concentration 270 nM, RXRa partner concentration 90 nM)
How it was run: as §1

| Sequence | PBM binding z-score [1] | PBM binding z-score [2] | PBM binding z-score [3] | PBM binding z-score [4] | PBM binding z-score [5] | PBM binding z-score [6] | PBM binding z-score [7] | PBM binding z-score [8] | PBM binding z-score [9] | PBM binding z-score [10] | PBM binding z-score [11] | PBM binding z-score [12] | PBM binding z-score [13] | PBM binding z-score [14] | PBM binding z-score [15] | PBM binding z-score [16] | PBM binding z-score [17] | PBM binding z-score [18] | PBM binding z-score [19] | PBM binding z-score [20] |
| --- | --- | --- | --- | --- | --- | --- | --- | --- | --- | --- | --- | --- | --- | --- | --- | --- | --- | --- | --- | --- |
| TAGCCTAGGTCAGATCGGGCCAGCATACGCTATA | 2.37 | 0.982 | -0.589 | 0.386 | -0.807 | 1.52 | 0.739 | 0.901 | -0.0521 | 0.135 | 0.377 | 1.4 | -0.988 | -0.801 | 0.0554 | 0.945 | -0.628 | 1.3 | -0.92 | 3.09 |
| AGAATGAGGTTATTAAGACCAGGGAATTGCGGTC | 1.7 | 1.52 | -0.287 | 1.09 | -0.232 | 2.8 | 1.57 | 1.93 | 0.533 | 1.05 | 2.67 | 2.43 | 1.16 | 0.232 | 0.709 | 1.02 | -0.304 | 1.49 | -0.0801 | 1.38 |
| CGTCAAACTTCAAGGTAACGTAACAGAAAGCAGC | 0.471 | 0.1 | 0.0122 | 0.289 | 0.209 | 0.32 | 0.645 | 0.119 | 0.337 | 0.21 | 0.101 | 0.749 | 0.373 | 0.926 | 0.291 | 0.178 | 0.193 | 0.544 | -0.134 | 0.507 |
| TCCAGTAGGTTACCAATGGGGCATTCAGCTTTCT | 0.247 | 1.53 | -0.513 | 0.676 | -0.862 | 1.6 | 1.15 | 2.54 | 2.63 | 2.39 | 4.6 | 4.34 | -0.355 | -0.253 | 0.0888 | 0.286 | -0.589 | 0.451 | -0.883 | 1.31 |
| ATCGAAAGGTCGAAGGTGAGTATACCCACCCGAA | 4.3 | 3.8 | 0.189 | 2.86 | 0.5 | 4.67 | 4.53 | 5.13 | 2.14 | 4.33 | 0.0439 | 2.38 | 0.373 | 0.686 | 1.04 | 2.96 | -0.372 | 3.94 | 0.591 | 3.82 |
| CGTCCAAGGTGATAGGAGGTCAGTGAAGACAGAT | 1.74 | 2.85 | 0.6 | 1.86 | -0.299 | 2.71 | 1.06 | 1.49 | 0.0813 | 0.512 | 1.37 | 2.78 | 0.0253 | 0.186 | 1.91 | 3.57 | 0.47 | 2.31 | 0.367 | 2.85 |
